High-throughput results: PubChem BioAssay, National Center for Advancing Translational Sciences (NCATS)
AID923 = qHTS Assay for Allosteric/Competitive Inhibitors of Caspase-1: Spectroscopic Profiling in AFC Spectral Region. compound fluorescence, AFC spectral region (405/520 nm). Potency, µM (doses to about 57.5 µM), usual class: activators. actives 1.1% (n = 75,000). AID 923, 2007
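Compound autofluorescence profiled at 405 nm ex/520 nm em during kinetic caspase 1 run (50 nM enzyme, 5 uM Ac-WEHD-AFC, HEPES pH 7.5, 10 mM DTT). Titration up to 57 uM; baseline from regression intercept, normalized to AFC standard curve.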
CRE Fsk mod = Cell signaling CRE-BLA (Fsk stim). CHO CRE-bla reporter (cAMP response element driving beta-lactamase), forskolin EC10, beta-lactamase ratio. Potency, µM (highest dose often 38.2 µM), hits mostly activators. AID 662, 2007. actives 2.5% (n = 71,000); active means well fitted activation curve with a large enough effect in the signal ratio, with a control signal flat, not every such curve was filed as active; inconclusive means small, poorly fitted or top-dose-only effect, or effect the other way, or a change in a side signal; the % refers to the signal ratio
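Reporter-gene assay: CHO cells with beta-lactamase behind cAMP responsive elements, co-treated with compound and EC10 NKH 477 for 3 hours at 37 degrees Celsius. Activity came from the 460/530 nm CCF4 emission ratio.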
HSD17B inhib = qHTS Assay for Inhibitors of HSD17B4, hydroxysteroid (17-beta) dehydrogenase 4; Potency, µM (highest dose often 57.1 µM), actives largely listed as inhibitors; actives 7.6% (n = 75,000); 3-hydroxyacyl-CoA dehydrogenase type-2 (Homo sapiens), Q99714; recombinant HSD17B10, NADH fluorescence kinetic;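 further: the protocol describes HADH2 (HSD17B10) and not the HSD17B4 of the title; nearly all actives have a fitted effect of over 70% in size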
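Activity followed as NADH fluorescence increase (ex 360, em 450 nm) every 30 seconds for 4 min, using final 90 uM beta-hydroxybutyryl CoA and 1 mM NAD+. Recombinant His-tagged enzyme, 20 nM, pH 9.0 Tris buffer, 15 min compound preincubation.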
4-MU autofl = qHTS Assay for Spectroscopic Profiling in 4-MU Spectral Region | compound autofluorescence, 340/450 nm, 4-MU equivalents; active compounds read high | max dye-equivalent concentration, M | actives 11% (n = 59,000); in the data active means max dye-equivalent concentration above about 10 nM; inconclusive means mostly about 1.1 nM to 9.6 nM
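Intrinsic fluorescence at 340/450 nm (ex/em) was read after 15 min at room temperature in pH 8.0, 100 mM Tris. Each compound concentration expressed as 4-MU-equivalent concentration from a six-point 4-MU standard series on each plate.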
HADH2 inhib = qHTS Assay for Inhibitors of HADH2 (Hydroxyacyl-Coenzyme A Dehydrogenase, Type II) | 3-hydroxyacyl-CoA dehydrogenase type-2 (Homo sapiens), Q99714 | recombinant HADH2, NADH fluorescence, beta-hydroxybutyryl-CoA | Potency, µM (series often up to 57.1 µM), most hits filed as inhibitors | actives 3.4% (n = 73,000); further: nearly all actives have a fitted effect of over 60% in size
Target sequence (Q99714 whole entry, looked up, one chain of several): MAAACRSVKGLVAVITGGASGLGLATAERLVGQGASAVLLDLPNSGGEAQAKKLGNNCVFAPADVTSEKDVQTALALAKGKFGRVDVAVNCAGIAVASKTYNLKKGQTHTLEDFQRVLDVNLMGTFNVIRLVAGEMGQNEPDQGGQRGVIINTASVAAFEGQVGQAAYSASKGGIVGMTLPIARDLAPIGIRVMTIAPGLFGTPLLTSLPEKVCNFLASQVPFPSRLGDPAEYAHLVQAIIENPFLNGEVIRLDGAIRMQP
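His-tagged recombinant enzyme from E. coli, 20 nM, preincubated 15 min RT with compound; reaction started with 1 mM NAD+ and 90 uM beta-hydroxybutyryl-CoA in 100 mM Tris-HCl pH 9.0. NADH fluorescence (ex 360/em 450) read over 4 min; last-minus-first difference.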
A350 fluor = qHTS Assay for Spectroscopic Profiling in A350 Spectral Region | Compound autofluorescence, 340/450 nm, Alexa 350 dye-equivalents; active compounds read high | max dye-equivalent concentration, M | actives 11% (n = 59,000) | AID 590, 2007; in the data active means max dye-equivalent concentration above about 10 nM; inconclusive means mostly about 1.1 nM to 9.6 nM
Numbers stand for hits; [ ] = remark or other dose. Most compounds without a hit are left out; they make up all but 14% or so of the library. Unless noted, the call rests on the fitted dose curve; in most records, active means well fitted curve in the direction sought with a large enough effect; inconclusive means small, poorly fitted or top-dose-only effect, or another doubt; inactive means no such curve, though single readings can be large; an effect the other way counts as inactive or inconclusive.

What do the screens show for `Clc1ccc(Cn2cc(/C=N/n3cnnc3)c3ccccc32)cc1`?
AID923: inactive; CRE Fsk mod: inconclusive; HSD17B inhib: inactive; 4-MU autofl: 1.12e-08M; HADH2 inhib: inconclusive; A350 fluor: 1.27e-08M

Results for CCCc1nc2oc3c(NCC4CCCO4)ncnc3c2c2c1COC(C)(C)C2 (centres undefined) ?
AID923: inactive; CRE Fsk mod: inconclusive; HSD17B inhib: 3.16µM; 4-MU autofl: inactive; HADH2 inhib: inconclusive; A350 fluor: inactive

What do the screens show for `C#C[C@@]1(O)CC[C@@H]2[C@@H]3CCC4=C(CCC(=O)C4)[C@H]3CC[C@]21C`?
AID923: inactive; CRE Fsk mod: inactive; HSD17B inhib: inactive; 4-MU autofl: 6.8e-08M; HADH2 inhib: inactive; A350 fluor: 8.1e-08M

Results for O=C(Oc1ccccc1C(=O)O)c1ccccc1O ?
AID923: inactive; HSD17B inhib: inactive

How did COc1ccc(C)cc1NC(=O)CSc1nnc(COc2ccc(C)cc2)n1Cc1ccco1 do in these assays?
AID923: inactive; CRE Fsk mod: inactive; HSD17B inhib: inactive; 4-MU autofl: 1.6e-08M; HADH2 inhib: inactive; A350 fluor: 2.1e-08M

Results for Fc1ccccc1CSc1nnc(-c2cnccn2)n1Cc1ccco1 ?
AID923: inactive; CRE Fsk mod: inconclusive; HSD17B inhib: inactive; 4-MU autofl: inactive; HADH2 inhib: inactive; A350 fluor: inconclusive

How did COC(=O)CC1=COC(O)C2C(CO)=CC[C@@H]12 (some centres undefined) do in these assays?
AID923: inactive[11.5 µM]; HSD17B inhib: inactive[11.4 µM]; HADH2 inhib: inactive[11.4 µM]

Results for CC(C)n1c(SCc2ccc(Cl)cc2)nc2c1c(=O)[nH]c(=O)n2C ?
AID923: inactive; CRE Fsk mod: 12.6µM; HSD17B inhib: inactive; 4-MU autofl: inactive; HADH2 inhib: inactive; A350 fluor: inactive

How did CCn1c(COc2ccccc2)nnc1SCC(=O)C(C)(C)C do in these assays?
AID923: inactive; CRE Fsk mod: inconclusive; HSD17B inhib: inactive; 4-MU autofl: inactive; HADH2 inhib: inactive; A350 fluor: inactive

How did Oc1ccccc1 do in these assays?
AID923: inactive; CRE Fsk mod: inactive; HSD17B inhib: inactive; HADH2 inhib: inactive

How did Cc1oc2c(CN3CCCC3)c(O)ccc2c(=O)c1-c1ccccc1 do in these assays?
AID923: inactive; CRE Fsk mod: inactive; HSD17B inhib: 25µM; 4-MU autofl: 6.9e-07M; HADH2 inhib: 32µM; A350 fluor: 9.3e-07M

What do the screens show for `Cc1nc2ccccc2c(=O)n1NCc1cc(Br)cs1`?
AID923: inactive; CRE Fsk mod: inactive; HSD17B inhib: inconclusive; 4-MU autofl: 1.07e-08M; HADH2 inhib: inactive; A350 fluor: 1.19e-08M

What do the screens show for `Cc1cc(-c2csc(N)n2)c(C)n1CCc1ccccc1`?
AID923: inactive; CRE Fsk mod: inconclusive; HSD17B inhib: 15.8µM; 4-MU autofl: inactive; HADH2 inhib: inconclusive; A350 fluor: inactive

How did CCn1c(COc2ccc(C)cc2)nnc1SCC(=O)C(C)(C)C do in these assays?
AID923: inactive; CRE Fsk mod: inactive; HSD17B inhib: inactive; 4-MU autofl: 9.7e-08M; HADH2 inhib: inactive; A350 fluor: 8.5e-08M

What do the screens show for `CCOC(=O)c1ccc(-c2c(C(=O)OCC)oc3cc(O)c(CC)cc3c2=O)o1`?
AID923: inactive; CRE Fsk mod: inconclusive; HSD17B inhib: inactive; 4-MU autofl: 1.01e-08M; HADH2 inhib: 6.31µM; A350 fluor: 1.16e-08M

How did c1ccc(CNc2ncnc3ccccc23)cc1 do in these assays?
AID923: inactive; CRE Fsk mod: inconclusive; HSD17B inhib: inactive; 4-MU autofl: inactive; HADH2 inhib: inactive; A350 fluor: inactive

What do the screens show for `CO[C@H]1C[C@@H]2C[C@H](O)C[C@@H](CC(=O)O[C@@H](/C=C\CC(C)C)C[C@@H]3CC[C@H](C)[C@@H](C1)O3)O2`?
AID923: inactive[11.5 µM]; HSD17B inhib: inactive[11.4 µM]; HADH2 inhib: inactive[11.4 µM]

Results for O=C(O)Cc1cc(Cl)ccc1O ?
AID923: inactive[11.5 µM]; CRE Fsk mod: inactive[7.6 µM]; HSD17B inhib: inactive[11.4 µM]; 4-MU autofl: inactive; HADH2 inhib: inactive[11.4 µM]; A350 fluor: inactive

How did CCOC(=O)C(C(=O)OCC)C(=O)c1cc(OC)c(OC)c(OC)c1 do in these assays?
AID923: inactive; CRE Fsk mod: inconclusive; HSD17B inhib: inactive; 4-MU autofl: inactive; HADH2 inhib: inactive; A350 fluor: inactive

Results for Cc1ccc2[nH]c(=O)c(CN(Cc3ccco3)C(=O)c3ccncc3)cc2c1 ?
AID923: inactive; CRE Fsk mod: inactive; HSD17B inhib: inconclusive; 4-MU autofl: inconclusive; HADH2 inhib: inactive; A350 fluor: inconclusive

Results for CCN(Cc1ccccc1)C(c1cc2cc(C)cc(C)c2[nH]c1=O)c1nnnn1CCOC (centres undefined) ?
AID923: inactive; CRE Fsk mod: inactive; HSD17B inhib: inactive; 4-MU autofl: inconclusive; HADH2 inhib: inactive; A350 fluor: inconclusive

How did CCOC(=O)N1CCN(C(=O)c2oc3ccc(S(=O)(=O)N4CCCCC4)cc3c2C)CC1 do in these assays?
AID923: inactive; CRE Fsk mod: inactive; HSD17B inhib: inactive; 4-MU autofl: inconclusive; HADH2 inhib: inactive; A350 fluor: 1.02e-08M

How did O=C(NCc1ccccn1)c1ccc(NC(=O)c2ccco2)cc1 do in these assays?
AID923: inactive; CRE Fsk mod: inactive; HSD17B inhib: inactive; 4-MU autofl: inactive; HADH2 inhib: inactive; A350 fluor: inactive

How did CC(C)[C@H](NC(=O)OC(C)(C)C)[C@@H](O)CC(=O)C(C)(C)C do in these assays?
AID923: inactive[11.5 µM]; HSD17B inhib: inactive[11.4 µM]; HADH2 inhib: inactive[11.4 µM]

What do the screens show for `CN(C)c1nc2ccccc2c(N)c1-c1ccccc1`?
AID923: inactive; CRE Fsk mod: inactive; HSD17B inhib: 32µM; 4-MU autofl: inconclusive; HADH2 inhib: inactive; A350 fluor: inconclusive

How did O=C1c2ccccc2C(=O)N1CCCSc1nc2ccccc2o1 do in these assays?
AID923: inactive; CRE Fsk mod: inconclusive; HSD17B inhib: 25µM; HADH2 inhib: inactive[11.4 µM]

What do the screens show for `CC[C@H]1NC(=O)c2cc(S(N)(=O)=O)c(Cl)cc2N1`?
AID923: inactive; CRE Fsk mod: inactive; HSD17B inhib: inconclusive; 4-MU autofl: 7.04e-08M; HADH2 inhib: inactive; A350 fluor: 6.2e-08M

Results for CCOC(=O)CSc1nc2sc3c(c2c(=O)n1CC)CC(C)(C)OC3 ?
AID923: inactive; CRE Fsk mod: inconclusive; HSD17B inhib: inactive; HADH2 inhib: inactive

How did COc1ccc(CC(=O)Nc2ccc(-c3noc(-c4cc(OC)c(OC)c(OC)c4)n3)cc2)cc1 do in these assays?
AID923: inactive; CRE Fsk mod: inactive; HSD17B inhib: 32µM; 4-MU autofl: inactive; HADH2 inhib: inactive; A350 fluor: inactive
